From PubChem
Only some compounds are listed: those with a hit (about 1% of all), similar ones and a draw of the others.
gsp antag = qHTS for Antagonists of gsp, the Etiologic Mutation Responsible for Fibrous Dysplasia/McCune-Albright Syndrome: qHTS; gsp-mutant cells, cAMP HTRF, 30 min; Potency, µM (series often up to 76.9 µM), inactives show at the top dose activity change, negative = inhibition, usual class: inhibitors; actives 0.4% (n = 340,000); AID 624288, 2012; calls by dose curve; cell line not stated here;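 also: intracellular cAMP measured with PDE inhibitor Ro 20-1724 present during compound exposure; potency is read from the fitted curve at half-maximal effect; % is scaled to controls: 0 for no effect and ±100 for the full control effect; nearly all actives have a fitted effect of over 65% in size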
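Measurement of cellular cAMP by homogeneous time-resolved fluorescence following a 30 min compound exposure at 37C. The PDE inhibitor […] was present throughout; the assay buffer was DPBS with 0.05% BSA and 0.005% Tween 20.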
RXFP1 agonist = qHTS Assay for Agonists of the Relaxin Receptor RXFP1; Relaxin receptor 1 (Homo sapiens), Q9HBX9; HEK293T-RXFP1 cAMP TR-FRET, 30 min; response scale: percent of porcine relaxin response, buffer zero; actives 0.3% (n = 370,000); AID 2676, 2010; Potency, µM (series often up to 57.5 µM), inactives show top-dose activation, usual class: activators; also: potency is read from the fitted curve at half-maximal effect; % is scaled to controls: 0 for no effect and ±100 for the full control effect; nearly all actives have a fitted effect of over 60% in size
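HEK293T cells stably expressing RXFP1 were pretreated with the PDE4 inhibitor Ro 20174, exposed to compounds for 30 min at 37C, lysed, and cAMP was read by TR-FRET. Data normalized to buffer (basal) and 29 nM porcine relaxin (100%).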
PTHR1 agonist = qHTS for PTHR1 Agonists: Primary Screen; Parathyroid hormone/parathyroid hormone-related peptide receptor (Homo sapiens), Q03431; HEK293 GP2 PTHR1 cells, GloSensor cAMP luminescence, 1 h; AID 743266, 2014; Potency, µM (doses to about 115 µM), inactives show at the highest dose activation, actives largely listed as activators; actives 0.075% (n = 410,000); also: potency is read from the fitted curve at half-maximal effect; nearly all actives have a fitted effect of over 55% in size
Target sequence (Q03431 whole entry, looked up): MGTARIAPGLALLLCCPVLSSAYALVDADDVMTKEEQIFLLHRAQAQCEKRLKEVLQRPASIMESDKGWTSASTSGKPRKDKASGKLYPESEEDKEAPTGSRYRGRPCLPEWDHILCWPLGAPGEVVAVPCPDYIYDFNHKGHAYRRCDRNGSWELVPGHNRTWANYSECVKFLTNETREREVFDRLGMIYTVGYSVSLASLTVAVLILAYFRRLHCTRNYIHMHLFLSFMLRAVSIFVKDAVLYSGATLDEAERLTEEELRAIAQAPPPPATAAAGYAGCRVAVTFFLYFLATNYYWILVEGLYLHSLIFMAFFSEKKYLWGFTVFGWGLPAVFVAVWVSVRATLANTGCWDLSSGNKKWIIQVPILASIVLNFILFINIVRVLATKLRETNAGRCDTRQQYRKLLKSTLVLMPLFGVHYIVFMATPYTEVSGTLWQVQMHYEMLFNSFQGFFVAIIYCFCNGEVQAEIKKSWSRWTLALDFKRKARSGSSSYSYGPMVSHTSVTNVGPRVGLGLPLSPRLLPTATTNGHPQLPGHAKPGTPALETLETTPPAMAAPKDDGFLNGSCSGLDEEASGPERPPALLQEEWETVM
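HEK-293-derived GP2 cells expressing PTHR1 and a GloSensor cAMP reporter, 3,000/well, plated overnight, given luciferin plus IBMX (each 0.5 mM as added) for 1 h at 37 °C, then compound for 1 h at 37 °C. Luminescence was read after 15 min at room temperature.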
gsp ag = qHTS for Agonist of gsp, the Etiologic Mutation Responsible for Fibrous Dysplasia/McCune-Albright Syndrome: qHTS. gsp mutant cells, cAMP HTRF, 30 min. Potency, µM (top dose mostly 76.9 µM), for inactives: at the top dose activation (cAMP increase), most hits filed as activators. actives 0.13% (n = 340,000). AID 624287, 2012; active = well fitted activation curve with a large enough effect; inconclusive = small, poorly fitted or top-dose-only effect, or another doubt; inactive = no such curve, though single readings can be large or run the other way; cell line not stated here;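 also: phosphodiesterase inhibitor Ro 20-1724 added with compounds to block cAMP breakdown; potency is read from the fitted curve at half-maximal effect; nearly all actives have a fitted effect of over 60% in size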
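Cells stably selected in G418 were plated at 2000/well, grown 16-24 hr, then given compounds in DMSO with the PDE inhibitor […] (300 uM solution added) for 30 min at 37C; cAMP was read by HTRF.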
RXFP1 antag = qHTS Assay for Antagonists of the Relaxin Receptor RXFP1. Relaxin receptor 1 (Homo sapiens), Q9HBX9. actives 0.59% (n = 350,000). activity change, negative = inhibition, % at 57.5 µM. HEK293-RXFP1, relaxin-stimulated cAMP HTRF, 30 min; active compounds read low;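 active = activity change of -60% or lower, but not beyond a set lower limit; inconclusive = change between -60% and -40%, or beyond the set limit; inactive = change above -40%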; also: % is scaled to controls: 0 for no effect and ±100 for the full control effect
* marks the source's active call; other numbers are inactive results; i = inactive; ? = inconclusive; · = not tested or not shown; ! = a repeat was not active; [ ] = dose if it differs, or a comment. Unless noted, calls follow the shape of the dose curve; as a rule, active = well fitted curve in the direction sought with a large enough effect; inconclusive = small, poorly fitted or top-dose-only effect, or another doubt; inactive = no such curve, though single readings can be large; an effect the other way counts as inactive or inconclusive.

SMILES | gsp antag | RXFP1 agonist | PTHR1 agonist | gsp ag | RXFP1 antag
Cc1sc2nc(SCC(=O)NCc3ccco3)n(C)c(=O)c2c1C | 0.6% | 4.0% | i | -29.2% | 6.8
Cc1ccc(C(=O)N2CCN(c3ccc(F)cc3)CC2)cc1S(=O)(=O)N1CCCCC1 | -9.8% | 0.8% | -57.3% | -54.1% | -8.1
O=C(Nc1cccc2c1CCCC2)c1ccc(Cl)c([N+](=O)[O-])c1 | -7.8% | -1.4% | -33.7% | 10.2%[15.4 µM] | -70.3*
CCC/C=N/Nc1nc2ccccc2s1 | ? | 0.2% | -27.6% | 3.4%[15.4 µM] | -90.8*
COc1cccc(N2CCN(C(=O)c3cccc(-n4c(C)nc5cccnc54)c3)CC2)c1 | · | 12.5% | -45.6% | · | ?
Cc1ccc(C(=O)Nc2cccc(O)c2)cc1S(=O)(=O)N1CCCCCC1 | -7.5% | -1.2% | -23.5% | -5.0% | -82.8*!
O=C(CSc1nccn1-c1cccc(Cl)c1)Nc1cccc2ccccc12 | · | 1.3% | -24.2% | · | -2.3
C=CCNC(=S)Nc1sc2c(c1C(=O)OCC)CC(C)(CC)OC2 (centres undefined) | 7.94µM* | 7.2% | -5.0% | -1.7%[15.4 µM] | -36.3
Cc1sc2nc(SCc3ccc(C(=O)O)cc3)n(Cc3ccco3)c(=O)c2c1C | 25.1µM* | 6.4% | -11.4% | -9.2%[15.4 µM] | -25.2
CCCCNc1c(-c2ccc(OC)c(SC(C)CC)c2)nc2ccc(Cl)cn12 (centres undefined) | -21.5% | · | -25.9% | 5.1% | ·
Cc1cccc(N(C)C(=S)Oc2ccc3ccccc3c2)c1 | -8.8% | 1.8% | -7.1% | · | -71.5*
COc1ccc(CNc2nc(-c3ccc(OC)cc3)cc(C(F)(F)F)n2)cc1 | · | -1.8% | -42.2% | · | ·
OCC1OC(n2cnc3c(NCc4ccccc4O)ncnc32)C(O)C1O (centres undefined) | -0.1% | · | -2.9% | -15.9% | 1.5
COc1cc2[nH]c(=S)nc(NCCc3ccc(S(N)(=O)=O)cc3)c2cc1OC | -2.7% | ? | -25.2% | 12.6µM* | 3.0
COc1ccc(Cl)cc1NC(=O)c1c(NCc2ccc(C)o2)sc2c1CCCC2 | · | 0.7% | i | · | -61.3*
CC1=C/C(=C(/c2ccc(O)c(C)c2)c2ccccc2S(=O)(=O)O)C=CC1=O | 0.4% | -0.6% | -11.1% | 25.2% | 6.0
O=C(NC1CCCC1)c1ccccc1OCc1ccccc1 | -13.8% | -1.6% | -22.8% | 0.3%[15.4 µM] | -81.8*
CCCCn1c(=O)[nH]c(=O)c2c1nc(CN1C(=O)c3ccccc3S1(=O)=O)n2CCC | -1.6% | 3.5% | -9.2%[57.5 µM] | 15.5% | -1.6
CCC(Oc1ccccc1)C(=O)Nc1cc(-c2cccc(C)c2)nn1-c1ccccc1 (centres undefined) | · | 2.1% | -67.8% | · | ·
COc1ccccc1C(=O)Nc1ccc2oc(-c3cccc4c(Br)cccc34)nc2c1 | · | 10µM* | i | · | 14.4
O=C1c2ccccc2-c2cccnc21 | 11.2% | 11.1% | i | -0.3% | 4.2
C=CCNC(=O)/C(C#N)=C/c1ccccc1Cl | 0.7% | 0.8% | -22.1% | -1.0%[15.4 µM] | -3.4
COc1ccc(-c2nc(CSc3nncn4c3cc3sccc34)c(C)o2)cc1OC | · | 9.3% | -19.0% | · | 12.7
CCN(CC)CCOc1ccc(C(O)(Cc2ccc(Cl)cc2)c2ccc(C)cc2)cc1 (centres undefined) | · | · | · | · | -91.2*
CCNC(=S)N/N=C/c1cc(C)n(-c2ccc(Cl)cc2)c1C | 17.5% | -0.1% | -4.5% | 10.8%[15.4 µM] | -18.2
SMILES | gsp antag | RXFP1 agonist | PTHR1 agonist | gsp ag | RXFP1 antag
CCOC(=O)c1c(NC(=O)CCC(=O)O)sc2c1CC(C)(C)OC2 | -27.2% | -1.7% | i | 3.5%[15.4 µM] | -21.9
CCOc1c(/C=C(\C#N)C(N)=O)c2ccccc2n1CC | -1.7% | 1.6% | -12.7% | 15.8% | 7.9
COc1ccc(OC)c(NC(=O)C(C)OC(=O)c2cc3ccccc3[nH]2)c1 (centres undefined) | 22.4µM* | · | -56.4% | 5.5% | ·
COc1ccccc1NC(=O)C(C)OC(=O)c1cc2ccccc2[nH]1 (centres undefined) | 35.5µM* | 1.3% | -45.9% | -7.5% | -30.7
O=C(N/N=C/C(Br)=C/c1ccccc1)c1cc(-c2ccco2)[nH]n1 | -59.1% | -0.3% | -20.3% | 16.6%[15.4 µM] | -80.6*
Cc1ccc(NN2C(=O)C=C(c3ccc(Cl)cc3)C2=O)cc1 | -6.6% | 1.7% | -20.4% | ? | -95.6*
CC(C)c1ccc(CNCCSc2nnnn2-c2ccccc2)cc1 | · | 0.2% | i | · | -20.4
COC(=O)c1ccc(NC(=O)NC(C)c2c(-n3cccc3)sc(C)c2C)cc1 (centres undefined) | · | 0.3% | -92.1% | · | -31.7
COc1cc2c(cc1OC)C(=O)CC2 | · | · | · | · | 6.3
O=C(Nc1nc(=O)c2ccccc2s1)c1ccc(Cl)cc1 | -8.7% | 31.6µM* | -8.1% | ? | 9.7
COc1ccc2[nH]c3c(NCCC4=CCCCC4)ncnc3c2c1 | 28.2µM* | -0.9% | -47.4% | -6.7%[15.4 µM] | -71.2*
CCc1nnc(N/N=C/c2ccc(N3CCC(C)CC3)c([N+](=O)[O-])c2)n1N | -9.0% | 0.6% | -22.7% | -30.5% | -7.0
O=C(CN1CCN(C(=O)c2ccc(-c3nc4ccccc4s3)o2)CC1)Nc1ccccc1Cl | 17.8µM* | 0.5% | -92.1% | -3.8%[15.4 µM] | -38.0
CCn1c(C)nc2cc(S(=O)(=O)N3CCCCC3)ccc21 | -15.8% | 0.9% | -20.0% | -23.8% | 6.7
Clc1ccc(-c2ccc(CNCCSc3nnnn3-c3ccccc3)o2)cc1 | · | 3.3% | -56.1% | · | ?
COCCCNc1nc(NCc2ccccc2OC)c2cnn(C)c2n1 | · | 0.6% | -20.7% | · | -9.1
CCN(CC)c1ccc(C(=C2C=CC(=[N+](CC)CC)C=C2)c2ccc(S(=O)(=O)O)cc2S(=O)(=O)[O-])cc1 | ? | · | -16.5% | -15.9% | -90.0*
CCCn1nc(C(=O)OCC(=O)c2ccc3c(c2)NC(=O)CO3)c2ccccc2c1=O | 6.31µM* | 3.5% | -20.0% | -2.0% | -1.8
Cc1ccc(-c2cn3c(n2)sc2cc(C(=O)N4CCCCC4)ccc23)cc1 | · | 20.7% | -78.8% | · | ?
CCCC(=O)OCOC(=O)C1=C(C)NC(C)=C(C(=O)OC)C1c1cccc(Cl)c1Cl (centres undefined) | · | · | · | · | 4.4
CCCCCCOc1ccc(C2C(=O)N(C3CCCCC3)CC(=O)N2CCC)cc1 (centres undefined) | · | 0.0% | -32.3% | · | -68.9*
O=C(Nc1onc2c1CCCC2)c1ccccc1 | · | 1.9% | -1.2% | · | -3.7
CCOc1cc(CNCCO)cc(Br)c1OCc1ccccc1Cl | 9.9% | -0.6% | -16.5%[57.5 µM] | -0.8% | -74.1*
